The source of these data is the supplement of paper PMC9492666.

Counter-ions that a name gives are not always drawn.
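Further: breast cancer cell viability read out with the CCK-8 kit after co-treatment of each compound with the ferroptosis inducer RSL3.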

The assay concerns HCC1937. Description: relative cell viability, compound + RSL3, vs DMSO (fraction of DMSO control); higher = less growth inhibition. The note with it: 72 h.
On to `NC(=O)c1cnccn1` [Pyrazinamide] + COC(=O)c1ccc([C@H]2c3[nH]c4ccccc4c3C[C@H](C(=O)OC)N2C(=O)CCl)cc1 [RSL3], for which the relative cell viability was determined as 0.607.

Turning to `C[C@@H](Nc1nc(N[C@H](C)C(F)(F)F)nc(-c2cccc(Cl)n2)n1)C(F)(F)F` [Vorasidenib] + COC(=O)c1ccc([C@H]2c3[nH]c4ccccc4c3C[C@H](C(=O)OC)N2C(=O)CCl)cc1 [RSL3], the relative cell viability was found to be 0.409.

Take `O=C(OC(C(F)(F)F)C(F)(F)F)N1CCC(C(O)(c2ccc3c(c2)OCO3)c2ccc3c(c2)OCO3)CC1` + COC(=O)c1ccc([C@H]2c3[nH]c4ccccc4c3C[C@H](C(=O)OC)N2C(=O)CCl)cc1 [RSL3]: the relative cell viability is 0.551.

Turning to `O=C(Nc1ccncc1)c1cc([N+](=O)[O-])ccc1Cl` + COC(=O)c1ccc([C@H]2c3[nH]c4ccccc4c3C[C@H](C(=O)OC)N2C(=O)CCl)cc1 [RSL3], the relative cell viability was 0.297.

In the case of `O=C(O)CC[C@H](O)C(=O)O` [L-2-Hydroxyglutaric acid disodium] + COC(=O)c1ccc([C@H]2c3[nH]c4ccccc4c3C[C@H](C(=O)OC)N2C(=O)CCl)cc1 [RSL3], the relative cell viability came to 0.554.

In the case of `CCC1C(O)C2C3CCC(C(C)CCO)C3(C)CCC2C2(C)CCC(O)CC12` (stereo not drawn) + COC(=O)c1ccc([C@H]2c3[nH]c4ccccc4c3C[C@H](C(=O)OC)N2C(=O)CCl)cc1 [RSL3], the relative cell viability stood at 0.399.

With `CC(C)=CCC(O)C1=CC(=O)c2c(O)ccc(O)c2C1=O` (single isomer, unassigned; (+)) [(+)-Shikonin] + COC(=O)c1ccc([C@H]2c3[nH]c4ccccc4c3C[C@H](C(=O)OC)N2C(=O)CCl)cc1 [RSL3], the relative cell viability turned out to be 0.0766.

With `CS(=O)(=O)c1ccc(-c2nnc(/C=C/c3nnc(-c4ccc(C#N)cc4)o3)n2-c2ccccc2Cl)nc1` + COC(=O)c1ccc([C@H]2c3[nH]c4ccccc4c3C[C@H](C(=O)OC)N2C(=O)CCl)cc1 [RSL3], the relative cell viability amounted to 0.508.

For the molecule `CC(=O)N1CCN(c2ccc(OCC3COC(Cn4ccnc4)(c4ccc(Cl)cc4Cl)O3)cc2)CC1` (stereo not drawn) [Ketoconazole] + COC(=O)c1ccc([C@H]2c3[nH]c4ccccc4c3C[C@H](C(=O)OC)N2C(=O)CCl)cc1 [RSL3], the relative cell viability is 0.63.

Turning to `O=C(O)Cc1cccc(OCCCN(Cc2cccc(C(F)(F)F)c2Cl)CC(c2ccccc2)c2ccccc2)c1` + COC(=O)c1ccc([C@H]2c3[nH]c4ccccc4c3C[C@H](C(=O)OC)N2C(=O)CCl)cc1 [RSL3], the relative cell viability came to 0.418.

Consider `CC(C)(Oc1ccc(CCNC(=O)c2ccc(Cl)cc2)cc1)C(=O)O` [Bezafibrate] + COC(=O)c1ccc([C@H]2c3[nH]c4ccccc4c3C[C@H](C(=O)OC)N2C(=O)CCl)cc1 [RSL3], for which the relative cell viability amounted to 0.594.

`CCCC[S+]([O-])c1sc2nc(-c3cccs3)cc(-c3ccccc3)c2c1N` (stereo not drawn) + COC(=O)c1ccc([C@H]2c3[nH]c4ccccc4c3C[C@H](C(=O)OC)N2C(=O)CCl)cc1 [RSL3]: the relative cell viability came out at 0.748.

Turning to `COc1ccc(C2(CNC(=O)c3ccc(NC(=O)c4ccco4)cc3)CCOCC2)cc1` + COC(=O)c1ccc([C@H]2c3[nH]c4ccccc4c3C[C@H](C(=O)OC)N2C(=O)CCl)cc1 [RSL3], the relative cell viability amounted to 0.441.

Turning to `Cc1cc(N2C[C@@H](C)N[C@@H](C)C2)ncc1-c1ccc(-c2nc3c(ccn3C)c(=O)[nH]2)cc1` + COC(=O)c1ccc([C@H]2c3[nH]c4ccccc4c3C[C@H](C(=O)OC)N2C(=O)CCl)cc1 [RSL3], the relative cell viability amounted to 0.496.

With `Cc1c(C)c2c(c(C)c1O)CCC(C)(COc1ccc(CC3SC(=O)NC3=O)cc1)O2` (stereo not drawn) [Troglitazone] + COC(=O)c1ccc([C@H]2c3[nH]c4ccccc4c3C[C@H](C(=O)OC)N2C(=O)CCl)cc1 [RSL3], the relative cell viability was determined as 0.431.

As to `CC(C)(Oc1ccc(C(=O)c2ccc(Cl)cc2)cc1)C(=O)O` [Fenofibric acid] + COC(=O)c1ccc([C@H]2c3[nH]c4ccccc4c3C[C@H](C(=O)OC)N2C(=O)CCl)cc1 [RSL3], the relative cell viability amounted to 0.536.

Take `CN(C)C(=N)NC(=N)N` [Metformin hydrochloride] + COC(=O)c1ccc([C@H]2c3[nH]c4ccccc4c3C[C@H](C(=O)OC)N2C(=O)CCl)cc1 [RSL3]: the relative cell viability is 0.855.

Regarding `CC(C)OC(=O)CCC/C=C\C[C@@H]1[C@@H](CC[C@@H](O)CCc2ccccc2)[C@H](O)C[C@@H]1O` [Latanoprost] + COC(=O)c1ccc([C@H]2c3[nH]c4ccccc4c3C[C@H](C(=O)OC)N2C(=O)CCl)cc1 [RSL3], the relative cell viability amounted to 1.03.
